Screening data: PubChem, several laboratories
ADAM17 inh = ADAM17 inhibition, QFRET primary screen; recombinant ADAM17, EDANS/DABCYL FRET peptide cleavage; P78536; inhibition, % at 6.95 µM; actives 0.83% (n = 370,000);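 active = inhibition above the mean of compounds lying between control limits plus 3 SD, set per campaign, cut at about 8.5% in these data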;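 note: 0% = DMSO-only wells as the low control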
Target sequence (P78536 215-824 limits assumed): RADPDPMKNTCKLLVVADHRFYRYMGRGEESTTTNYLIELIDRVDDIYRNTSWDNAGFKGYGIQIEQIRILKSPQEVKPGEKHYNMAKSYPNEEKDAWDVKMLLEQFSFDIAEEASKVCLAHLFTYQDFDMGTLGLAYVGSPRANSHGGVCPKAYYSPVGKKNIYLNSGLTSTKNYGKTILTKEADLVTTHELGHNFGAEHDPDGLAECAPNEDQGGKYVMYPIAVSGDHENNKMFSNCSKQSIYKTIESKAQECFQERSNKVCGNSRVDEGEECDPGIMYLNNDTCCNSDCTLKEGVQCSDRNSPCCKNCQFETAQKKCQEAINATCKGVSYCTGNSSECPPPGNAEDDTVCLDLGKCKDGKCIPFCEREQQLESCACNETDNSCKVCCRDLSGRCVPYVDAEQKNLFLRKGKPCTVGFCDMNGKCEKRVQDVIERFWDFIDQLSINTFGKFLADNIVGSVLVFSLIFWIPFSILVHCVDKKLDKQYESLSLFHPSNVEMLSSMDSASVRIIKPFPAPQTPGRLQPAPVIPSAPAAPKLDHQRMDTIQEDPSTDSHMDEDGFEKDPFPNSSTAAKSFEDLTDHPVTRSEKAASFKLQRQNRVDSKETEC
NRP1-CendR mod = alters CendR peptide binding to human NRP-1; O14786; FAM-RPARPAR peptide binding to NRP-1, fluorescence polarization; inhibition, % at 25 µM; actives 0.85% (n = 360,000); AID 602438;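 active = inhibition or corrected inhibition above about 18%, plus a signal ratio from 0.5 to 1.5, limit read from the data, passing the limit was not always enough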
APOBEC3A inh = human APOBEC3A DNA deaminase inhibition | AID 493011 | actives 0.41% (n = 330,000) | recombinant A3A, FAM/TAMRA ssDNA deamination fluorescence | P31941 | inhibition, % at 20 µM;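 active = at least 40% inhibition at 20 µM here, with at most 30% in a related deaminase screen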;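 note: plate controls were A3A with DMSO for no effect and wells lacking A3A enzyme for full effect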
APOBEC3G inh = APOBEC3G (human) deaminase inhibition; recombinant A3G, ssDNA deamination FAM/TAMRA fluorescence; inhibition, % at 20 µM; actives 0.28% (n = 330,000);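 active = inhibition of at least 40% at 20 µM, with no more than 30% in the related APOBEC3A deaminase screen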;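 note: plate controls were DMSO wells with A3G for no effect and wells lacking A3G enzyme for full effect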
ADAM10 inh = inhibitors of human ADAM10; O14672; recombinant ADAM10, EDANS/DABCYL FRET peptide cleavage, 3 h; inhibition, % at 7 µM; actives 0.62% (n = 370,000);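 active = inhibition above a per-campaign cutoff equal to the mean of compounds falling between control-based bounds plus 3 SD, cut at about 20% in these data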;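 note: 0% = DMSO wells while the 100% control is not disclosed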
An asterisk follows results filed as active. Sampled rows, rich in hits. Any-hit rate of the full collection: about 2.4%.

What do the screens show for `Nc1[nH]c(C(=O)c2ccccc2)c(-c2ccc(O)cc2)c1C(=O)NCCc1c[nH]c2ccccc12`?
ADAM17 inh: 3; ADAM10 inh: 13

What do the screens show for `O/N=C/c1cc(Br)ccc1OCc1ccc(F)cc1`?
ADAM17 inh: 4; NRP1-CendR mod: -12; APOBEC3A inh: 1; APOBEC3G inh: 2; ADAM10 inh: 13

How did O=C(Nc1cccc(C(=O)N2CCOCC2)c1)c1ccc([N+](=O)[O-])cc1 do in these assays?
ADAM17 inh: -2; NRP1-CendR mod: 19*; APOBEC3A inh: -4; APOBEC3G inh: -3; ADAM10 inh: -4

What do the screens show for `c1ccc(OCc2nnc3n2N=C(c2ccccc2)CS3)cc1`?
ADAM17 inh: 1; NRP1-CendR mod: -7; APOBEC3A inh: 4; APOBEC3G inh: 38; ADAM10 inh: 9

Results for CCOc1ccc(C(=O)NCC(=O)NNC(=O)CN(C)S(=O)(=O)c2ccc(Cl)cc2)cc1OCC ?
ADAM17 inh: -3; NRP1-CendR mod: -11; ADAM10 inh: -4

How did C(=N\N(Cc1ccccc1)c1ccccc1)/c1cccnc1 do in these assays?
ADAM17 inh: 8; NRP1-CendR mod: -2; APOBEC3A inh: 0; APOBEC3G inh: -4; ADAM10 inh: 12

How did COc1ccc(CCn2cnn3c(=O)c4ccccc4nc3c2=O)cc1OC do in these assays?
ADAM17 inh: 0; ADAM10 inh: 5

How did CCc1nnc(NC(=O)CSc2nnc(CCc3nc4ccccc4[nH]3)n2C)s1 do in these assays?
ADAM17 inh: -3; NRP1-CendR mod: 19*; APOBEC3A inh: -5; APOBEC3G inh: -6; ADAM10 inh: 14

How did CCCN(CC(=O)Nc1cc(C)on1)CC(=O)Nc1ccc(F)c(F)c1F do in these assays?
ADAM17 inh: 0; NRP1-CendR mod: 23*; APOBEC3A inh: 0; APOBEC3G inh: -7; ADAM10 inh: -3

What do the screens show for `CC(=O)c1ccc2noc(-c3ccc(Cl)cc3)c2c1`?
ADAM17 inh: -4; NRP1-CendR mod: -21; APOBEC3A inh: -4; APOBEC3G inh: -4; ADAM10 inh: -12

Results for COc1cc(C2Nc3ccccc3C(=O)N2c2ccccc2OC)ccc1O (stereo not given) ?
ADAM17 inh: -79; NRP1-CendR mod: -4; APOBEC3A inh: -1; APOBEC3G inh: -3; ADAM10 inh: -251

What do the screens show for `CC1CCCC(NC(=O)CCC(=O)c2ccc(F)cc2)C1C` (stereo not given)?
ADAM17 inh: -2; NRP1-CendR mod: 26*; APOBEC3A inh: -7; APOBEC3G inh: -7; ADAM10 inh: -3

Results for CCCNC(=O)c1cc(C)no1 ?
ADAM17 inh: 2; NRP1-CendR mod: 25*; APOBEC3A inh: -4; APOBEC3G inh: -8; ADAM10 inh: -5

What do the screens show for `CCOC(=O)c1sc(NC(=O)CSc2nc(C)cc(C)n2)c(C#N)c1C`?
ADAM17 inh: -2; NRP1-CendR mod: -6; APOBEC3A inh: 5; APOBEC3G inh: -4; ADAM10 inh: -5

How did CN=CC1=C(O)c2ccccc2C1=O do in these assays?
ADAM17 inh: -2; NRP1-CendR mod: 8; APOBEC3A inh: -4; APOBEC3G inh: -8; ADAM10 inh: 2

Results for COc1ccc(OC)c(CN2C(=O)CSCC2(C)c2nnnn2C2CCCC2)c1 (stereo not given) ?
ADAM17 inh: -2; ADAM10 inh: 1

What do the screens show for `Cc1c(C)[n+](=O)c(C)c(C)n1[O-]`?
ADAM17 inh: -4; NRP1-CendR mod: 29*; ADAM10 inh: -3

What do the screens show for `COc1ccccc1/C=C/CN1CCSCC1`?
ADAM17 inh: -5; NRP1-CendR mod: 30*; APOBEC3A inh: -1; APOBEC3G inh: -6; ADAM10 inh: -7

How did COc1cccc(C2c3c(-c4cc(Cl)c(C)cc4O)n[nH]c3C(=O)N2Cc2cccnc2)c1 (stereo not given) do in these assays?
ADAM17 inh: 1; NRP1-CendR mod: 5; APOBEC3A inh: -2; APOBEC3G inh: -9; ADAM10 inh: 4

How did Cc1ccccc1-c1cnc(C(O)c2ccc(F)c(F)c2)[nH]1 (stereo not given) do in these assays?
ADAM17 inh: -2; NRP1-CendR mod: 23*; ADAM10 inh: -6

Results for Cc1ccc(-c2cc(C(=O)N=Nc3c(O)[nH]c4ccccc34)[nH]n2)cc1C ?
ADAM17 inh: 0; ADAM10 inh: 0

What do the screens show for `O=C(NCCCc1ccccc1)[C@H](Cc1ccccc1)NC1(C(=O)NCCc2c[nH]c3ccccc23)CCOCC1`?
ADAM17 inh: 5; ADAM10 inh: 15

What do the screens show for `O=C1NC[C@@H](CCCCN2C[C@H](Cc3ccccc3)N(CCc3ccc(O)cc3)C(=O)C2=O)N(Cc2ccccc2)C1=O`?
ADAM17 inh: -2; NRP1-CendR mod: 18*; ADAM10 inh: -3

What do the screens show for `CC1CCN(C(=O)c2nc[nH]c2C(=O)N2CCc3ccccc3C2)CC1`?
ADAM17 inh: 1; NRP1-CendR mod: 29*; APOBEC3A inh: -6; APOBEC3G inh: -14; ADAM10 inh: -3

Results for COc1ccc(OC)c(N(CC(=O)Nc2ccc3c(c2)OCO3)S(=O)(=O)c2ccccc2)c1 ?
ADAM17 inh: 0; NRP1-CendR mod: 12; APOBEC3A inh: 1; APOBEC3G inh: -5; ADAM10 inh: 11

Results for Cc1ccc(NC(=O)c2cc(N3C(=O)C4CCCCC4C3=O)ccc2N2CCOCC2)cc1 (stereo not given) ?
ADAM17 inh: -2; NRP1-CendR mod: 25*; APOBEC3A inh: 1; APOBEC3G inh: -10; ADAM10 inh: -2

How did Cc1snc(S(=O)(=O)/C(C#N)=N/Nc2cccc(C(F)(F)F)c2)c1C#N do in these assays?
NRP1-CendR mod: 27*; APOBEC3A inh: 0; APOBEC3G inh: -1

What do the screens show for `CCN1C(=O)N(CC)C(O)(c2ccccc2)C1(O)c1ccccc1` (stereo not given)?
ADAM17 inh: 1; NRP1-CendR mod: 30*; APOBEC3A inh: -4; APOBEC3G inh: -7; ADAM10 inh: 11

What do the screens show for `Cc1cccc(NC(=O)c2nc[nH]c2C(=O)N(C)CCO)c1`?
ADAM17 inh: 0; ADAM10 inh: -5

Results for COC(=O)[C@]12C[C@H](CC(=O)NCCc3ccccc3OC)C(=O)N(Cc3ccc(Cl)cc3Cl)C1=C[C@H](C(C)C)O[C@@H]2C1CC1 ?
ADAM17 inh: 0; ADAM10 inh: 8

Results for CCC[C@@H](/C=C/C(=O)OC(C)(C)C)Sc1ccc(N)cc1 ?
ADAM17 inh: 6; ADAM10 inh: 7

How did CC1(OC(=O)C2CCCC2)C(=O)C=C2C=C3CCCN3C=C2C1=O (stereo not given) do in these assays?
APOBEC3A inh: 47; APOBEC3G inh: 36

What do the screens show for `COc1ccc(C2CC(=O)N3CN(c4ccccc4F)CSC3=C2C#N)cc1OC` (stereo not given)?
ADAM17 inh: 2; NRP1-CendR mod: -27; APOBEC3A inh: -3; APOBEC3G inh: 46*; ADAM10 inh: -12

How did NC(=S)N=Nc1c(O)cc(O)c2[nH]c(=O)ccc12 do in these assays?
ADAM17 inh: -5; NRP1-CendR mod: 42*; ADAM10 inh: -13
